KB-3-1 cytotox: kills parental KB-3-1 adenocarcinoma cells | AID 1347075 | Potency, µM (top dose mostly 46.1 µM), most hits filed as cytotoxic | KB-3-1 viability, CellTiter-Glo ATP luminescence, 72 h | 1.4% of 400,000 active; further: nearly all actives have a fitted effect of over 60% in size
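KB-3-1 parental drug-naive adenocarcinoma cells in DMEM/10% FBS, incubated 72 h at 37 C with pin-transferred compounds across a concentration series. Viability by CellTiter-Glo luminescence; concentration-response curves fitted after normalization.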
HT1080NT lethal: kills 2HG-producing HT-1080-NT fibrosarcoma cells | HT-1080-NT fibrosarcoma viability, CellTiter-Glo ATP luminescence, 48 h | Potency, µM (series often up to 46.1 µM), for the others: at the top dose activity, negative = less viability, hits mostly cytotoxic | 1.6% of 360,000 active;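 further: NT is the 2HG producing partner of a matched IDH1 knockdown line; 0% = DMSO-treated cells and -100% = media-only wells without cells; nearly all actives have a fitted effect of over 55% in size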
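Read-out is CellTiter-Glo luminescence after 10 minutes at room temperature, following 48 hours' compound treatment of HT-1080-NT cells (750 cells/well, RPMI, 5% FBS, 37 degrees C).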
HT1080 IDH1KD tx: kills HT-1080 cells with IDH1 knockdown; HT-1080 IDH1 knockdown viability, ATP luminescence, 48 h; Potency, µM (top dose mostly 46.1 µM), without a hit: top-dose activity, negative = toxicity, most hits filed as cytotoxic; 2% of 360,000 active;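 further: 0% = DMSO wells and -100% = cell-free medium wells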
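Using the IDH1-knockdown HT-1080 line run in the same batch and compound series as the NT line, viability after 48 h at 37 °C was determined by CellTiter-Glo luminescence and expressed as % activity.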
DT40 TDP1 no CPT: qHTS for Inhibitors of human tyrosyl-DNA phosphodiesterase 1 (TDP1): qHTS in cells in absence of CPT; AID 686978, 2013; Potency, µM (highest dose often 46.2 µM), for the others: at the top dose activity change, negative = growth inhibition, hits mostly inhibitors; 15% of 420,000 active; DT40 Tdp1-/- hTDP1 cells, no CPT, ATP luminescence, 48 h; further: nearly all actives have a fitted effect of over 55% in size
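Compound effects on proliferation are scored in DT40 Tdp1-/-;hTDP1 cells in the absence of CPT. ATP levels (CellTiter-Glo luminescence) are recorded after a ≥48 hr, 37 °C incubation.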
TDP1 cell CPT: growth inhibition of DT40 Tdp1-/-;hTDP1 cells with camptothecin (screen for TDP1 inhibitors); Potency, µM (top dose mostly 46.2 µM), without a hit: at the top dose activity change, negative = growth inhibition, hits mostly inhibitors; AID 686979; 12% of 420,000 active; chicken DT40 Tdp1-/-;hTDP1 cells + 20 nM CPT, ATP luminescence, 48 h; further: nearly all actives have a fitted effect of over 55% in size
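Chicken DT40 Tdp1-/- cells complemented with human TDP1, 400 cells/well, exposed to compounds plus 20 nM camptothecin for at least 48 h at 37 C; viability read as ATP content by CellTiter-Glo luminescence.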
KB-V1 MDR tox: kills drug-selected multidrug resistant KB-V1 cells | KB-V1 MDR cells viability, CellTiter-Glo, 72 h | Potency, µM (series often up to 46.1 µM), most hits filed as cytotoxic | 3.4% of 400,000 active | AID 1347076; further: nearly all actives have a fitted effect of over 60% in size
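KB-V1, DMEM (no phenol red) + 10% FBS; cpd pin-transferred, titration series; 72 h, 37 degrees C; CellTiter-Glo, luminescence. Data normalized, curve-fit.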
Active calls of the source: *; i = inactive; ? = inconclusive; · = no result shown; ! = not active in a repeat; [ ] = dose if it differs, or a comment. Rows were chosen to be rich in hits. Some 19% of all compounds tested hit in one or more screens of this group. The call rests on the fitted dose curve; in most records, active means well fitted curve in the direction sought with a large enough effect; inconclusive means small, poorly fitted or top-dose-only effect, or another doubt; inactive means no such curve, though single readings can be large; an effect the other way counts as inactive or inconclusive. Unless noted, on the % scale 0 is the no-effect control and ±100 the full control effect; potency means the concentration at half of the fitted maximal effect.

SMILES	KB-3-1 cytotox	HT1080NT lethal	HT1080 IDH1KD tx	DT40 TDP1 no CPT	TDP1 cell CPT	KB-V1 MDR tox
CC(C)Oc1ccc(CNC(=O)Oc2ccccc2)cc1	?	-2.8%	?	-11.9%	1.7%	i
Cn1c(=O)oc2cc(S(=O)(=O)N3CCC(C(=O)N4CCN(c5ccccc5)CC4)CC3)ccc21	?	21.6%	9.3%	20.6µM*	?	i
O=C(Nc1cccc(C(F)(F)F)c1)C1CCCN1S(=O)(=O)c1cccc2nsnc12 (stereo unspecified)	?	·	·	?	18.4µM*	7.31µM*
COc1ccc(C(=O)C2CCCN(Cc3ccon3)C2)cc1OC (stereo unspecified)	i	-15.0%	-7.4%	?	-20.4%	i
COc1ccc(CN2CCN(C(=O)Cc3ccccc3)CC2)c(OC)c1	i	8.4%	13.3%	-4.3%	1.4%	i
CCN(C1CCCCC1)S(=O)(=O)c1ccc(S(=O)(=O)N(CC(=O)Nc2ccccc2)C2CC2)cc1	i	-2.4%	-9.8%	?	?	6.51µM*
COc1cccc(N2CCN(Cc3ccc(Cl)cc3)CC2)c1	i	6.2%	-8.3%	-21.0%	-22.1%	16.4µM*
CC(=O)NCC(N)C(=O)c1ccc(C)cc1 (stereo unspecified)	·	-2.5%	-2.3%	15.8µM*	?	·
O=c1c2ccccc2nc(C[n+]2ccccc2)n1-c1cccc(C(F)(F)F)c1	i	3.1%	6.8%	-3.2%	23.5%	i
COc1ccc(C(=O)O[C@H]2CC[C@@]3(C)C4CCC5[C@]6(O)C[C@H](O)[C@@]7(O)C(CN8C[C@@H](C)CC[C@H]8[C@@]7(C)O)[C@]6(O)C[C@@]53O[C@@]42O)cc1OC (stereo partly specified)	·	·	·	-26.7%[21.1 µM]	0.8%[21.1 µM]	·
CCCCCCNc1nc(OC)nc(N2CC3CC(C2)c2cccc(=O)n2C3)n1 (stereo unspecified)	i	-1.7%	-2.4%	?	?	i
CP(=O)(Nc1ccccc1)C(Cl)(Cl)Cl (stereo unspecified)	i	14.1%	20.6%	0.1%	4.8%	i
COP(=O)(OC)c1nc(-c2ccc([N+](=O)[O-])cc2)oc1N1CCCCC1	i	-2.6%	0.0%	20.6µM*	?	i
CC(C)c1ccc2[nH]c(O)c(N=NC(=O)c3cccc(S(=O)(=O)Nc4ccc(Cl)cc4)c3)c2c1	i	?	-27.4%	10.3µM*	11.6µM*	i
CC(C)CCn1c(=O)c(C(=O)Nc2ccccc2S(N)(=O)=O)c(O)c2ccccc21	3.66µM*	-21.9%	?	5.17µM*	4.61µM*	2.91µM*
CC(C)(C)NC[C@H](O)c1ccc(O)cc1Cl	·	·	·	-2.0%	6.1%	·
O=C(CN1CCc2ccccc2C1)Nc1ccccc1N1CCCCCC1	?	-22.2%	?	?	?	?
COc1ccc(-n2c(/C=C\c3ccccc3F)nc3ccccc3c2=O)cc1OC	?	·	·	16.4µM*	23.1µM*	?
COc1ccc(-c2nc(SCC(=O)NC(C)CCc3ccccc3)n[nH]2)cc1 (stereo unspecified)	·	·	·	11.6µM*	11.6µM*	·
Cc1ccc(NC(=O)C2C3CCCC2C3c2ccccc2)c(C)c1 (stereo unspecified)	i	10.8%	11.1%	23.1µM*	?	i
Cc1o[nH]c(=O)c1C[C@H](N)C(=O)O	·	·	·	0.1%	6.4%	·
O=S(=O)(c1ccc2c(c1)OCCO2)N1CCC(c2nc3ccc(Cl)cc3[nH]2)CC1	i	11.2µM*	14.1µM*	11.6µM*	8.2µM*	2.91µM*
COc1ccccc1OCCCn1cc(C(C)=O)c2ccccc21	i	-9.0%	-11.5%	18.4µM*	?	?
COC(=O)N(c1ccccc1)P(=O)(Oc1ccccc1)Oc1ccccc1	i	-1.9%	-15.5%	?	3.6%	i
C1=C(c2c[nH]c3ccccc23)CCN(Cc2ccccc2)C1	?	?	?	4.61µM*	9.2µM*	i
SMILES	KB-3-1 cytotox	HT1080NT lethal	HT1080 IDH1KD tx	DT40 TDP1 no CPT	TDP1 cell CPT	KB-V1 MDR tox
CC(NCc1ccccc1Cl)C(O)c1ccccc1 (stereo unspecified)	i	-10.6%	-5.5%	-15.2%	-26.4%	?
O=C(NCc1ccccc1)C(=O)NCC1OCCN1S(=O)(=O)c1ccc([N+](=O)[O-])cc1 (stereo unspecified)	i	9.6%	4.6%	?	?	i
CCOc1ccc2c3c1O[C@H]1[C@@H](O)C=C[C@H]4[C@@H](C2)N(C)CC[C@@]341	·	·	·	?	-21.9%	·
COc1ccc(C(=O)C2CCCN(Cc3ccccn3)C2)c(OC)c1 (stereo unspecified)	i	-0.3%	-2.2%	14.6µM*	20.6µM*	i
CCCC12CN3CC(C)(CN(C1)C3c1c(C)[nH]c(=O)[nH]c1=O)C2=O (stereo unspecified)	i	·	·	-23.5%	-3.4%	i
C[C@]12C[C@@H](O)[C@H](O)CC1=CCC1C2CC[C@]2(C)C(=O)CCC12 (stereo partly specified)	i	0.0%	1.5%	3.7%	-5.9%	i
CCCCn1c(C)c(C(=O)O)c2cc(OC)c3ccccc3c21	i	8.0%	-5.6%	8.4%	-13.8%	i
Cc1ccc(-c2nc3ccccc3c(=O)n2-c2cc(C)ccn2)cc1	i	14.7%	1.2%	-20.6%	?	14.6µM*
COP(=S)(OC)Oc1ccc(S(=O)(=O)N(C)C)cc1	·	·	·	4.9%	8.8%	·
CCc1cccc(NC(=O)c2ccc(NC(=O)N3CCSc4ncccc43)cc2)c1	?	·	·	16.4µM*	20.6µM*	i
Cc1ccc(-c2nc3ccccc3c(=O)n2-c2cccc(C)n2)cc1	i	3.1%	1.7%	?	-17.7%	i
CCOc1ccc(N(C(C)C(=O)Nc2cc(Cl)ccc2OC)S(C)(=O)=O)cc1 (stereo unspecified)	3.66µM*	·	·	0.517µM*	0.581µM*	?
CCCN1CCCC(C(=O)c2cc(C)c(OC)c(C)c2)C1 (stereo unspecified)	i	-3.7%	-7.7%	?	?	?

High-throughput results as filed in PubChem.
